According to the supplement of paper PMC7726561:

Target: HLA-C*04:01
Assay: thermal melting temperature (Tm) of peptide-HLA complex; higher = more thermostable pHLA complex
Settings: C1R-A*02:01
How it was run: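 Lysates of C1R-A*02:01 or C1R-B*07:02 cells (5 × 10^7 cell equivalents per replicate) were heated 10 min in triplicate at 37–73 °C and then cooled on ice. They were immunoprecipitated overnight at 4 °C with W6/32–protein A sepharose, and acid-eluted peptides were spiked with iRT peptides and quantified by DIA-MS. Peak areas were iRT-normalised, outlier-corrected and expressed as median fold-change versus 37 °C. Tm is the transition midpoint of a least-squares logistic sigmoid fit; fits required R^2 > 0.85.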

Sequence	thermal melting temperature [°C]
LFDKSINEF	56.3
LYDPVISKL	56.9
HWDPQEVTL	58.9
FYDPDVGNF	50.9
TFDDIVHSF	54.2
IYDKFIAQL	52.5
IYDSVKVYF	56.8
IWDVSVNSV	50.8
FFDEESYSL	45
LYDVPANSM	51.1
TFDPVTKVL	51.4
AFDEAIAEL	58.4
KYDPNVYSI	50.6
YYEEQHPEL	48.6
IWEPLAVKL	47.3
SYMEVPTYL	54.8
TFDVAPSRL	52.3
KFDDGAVFL	60.9

Same assay, conditions: C1R-B*07:02

Sequence	thermal melting temperature [°C]
LFDKSINEF	57.2
LYDPVISKL	57.3
HWDPQEVTL	57.7
FYDPDVGNF	51.2
TFDDIVHSF	55.3
IYDKFIAQL	54.5
IYDSVKVYF	57
IWDVSVNSV	58.7
FFDEESYSL	43.7
LYDVPANSM	57.6
TFDPVTKVL	51.5
AFDEAIAEL	62.7
KYDPNVYSI	55.2
YYEEQHPEL	47
IWEPLAVKL	47.2
SYMEVPTYL	61
TFDVAPSRL	52.4
KFDDGAVFL	60.4
